Compounds with a hit are over-represented: about 2.6% of the library has one in this group of screens.
697 NFkB inh: inhibitors of PMA/ionomycin-induced NF-kB reporter, 697 cells, primary screen, B-cell NF-kB inhibitor project, cell-based, luminescence, uHTS; 697 B-cell NF-kB luciferase reporter, 16 h; inhibition, % at 4 µM; 0.33% of 330,000 active; AID 435022, 2010; in the data active means inhibition above about 35%
COUP-TFII inh: NR2F2 transcriptional activity inhibitors, primary screen, cell-based, luciferase reporter, HEK293T, luminescence; HEK293T NGFI-A luciferase reporter; inhibition, % at 8.6 µM; 0.7% of 370,000 active;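 active means inhibition above a per-plate cutoff, mean inhibition of test wells between control levels plus 3 SD, cut at about 38% in these data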;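 further: cells cotransfected with COUP-TFII expression vector driving the NGFI-A reporter; 0% = median of COUP-TF2 test wells and 100% = reporter-only cells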
Target sequence (P24468 whole entry, looked up): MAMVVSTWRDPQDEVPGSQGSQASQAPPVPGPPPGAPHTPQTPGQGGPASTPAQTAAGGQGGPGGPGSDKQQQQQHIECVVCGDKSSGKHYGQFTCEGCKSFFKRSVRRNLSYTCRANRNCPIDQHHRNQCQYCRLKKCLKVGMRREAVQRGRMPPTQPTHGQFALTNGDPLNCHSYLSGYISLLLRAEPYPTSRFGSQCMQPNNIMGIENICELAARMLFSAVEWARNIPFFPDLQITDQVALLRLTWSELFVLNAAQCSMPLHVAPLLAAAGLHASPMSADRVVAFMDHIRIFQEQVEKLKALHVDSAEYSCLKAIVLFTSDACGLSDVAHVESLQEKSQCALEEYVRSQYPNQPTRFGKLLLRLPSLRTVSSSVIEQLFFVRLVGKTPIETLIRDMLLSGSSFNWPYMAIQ
Jurkat NFkB inh: inhibitors of induced NF-kB luciferase reporter, primary screen, TCR NF-kB activation inhibitor project, cell-based, luminescence, uHTS. 0.53% of 330,000 active. inhibition, % at 4 µM. Jurkat, PMA/ionomycin-induced NF-kB luciferase reporter; in the data active means inhibition above about 50%
H9c2 TAG inh: inhibitors of triacylglycerol accumulation, primary screen, cell-based, uHTS, fluorescence, H9c2; H9c2 cells, Nile Red lipid (TAG) fluorescence; cells loaded with 200 µM oleic acid; inhibition, % at 12.5 µM; 0.66% of 230,000 active;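 active means pattern-corrected inhibition of lipid staining of at least 50% with the nuclear-stain viability signal not falling by more than 50%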;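 further: 0% = DMSO wells and 100% = triacsin C control wells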
Cardio protect: cardioprotection against H2O2-induced cell death, primary screen, uHTS, H9c2 cells, ATPLite luminescence | H9c2 cardiomyocytes, H2O2 injury protection, 2 h | protection from H2O2 cell death, % at 20 µM | 0.63% of 360,000 active | AID 588492, 2011;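 active means compounds giving at least 50% protection of heart cells from peroxide-induced death in the single-dose screen, raw or plate-pattern-corrected value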;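 further: 0% = DMSO wells with peroxide and 100% = DMSO wells without peroxide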
Gli-Sufu antag: Gli-Sufu pathway antagonists, primary screen, luciferase luminescence, Sufu-KO-LIGHT cells, uHTS | Sufu-KO-LIGHT fibroblasts, Gli luciferase reporter luminescence | inhibition, % at 5 µM | 0.74% of 340,000 active;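 active means inhibition above about 55%, limit read from the data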;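 further: 0% = DMSO-treated cells and 100% = wells with medium but no cells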
VP16 Luc counter: Gal4-VP16 luciferase reporter inhibitors, counter-screen for COUP-TFII antagonist project, cell-based, luminescence, HEK293. shares compounds with COUP-TFII inh. 25% of 2,500 active. AID 687007, 2013. inhibition, % at 8.5 µM; in the data active means inhibition above about 13%
COUP-TFII conf: NR2F2 transcriptional activity inhibitors, confirmation, cell-based, luciferase reporter, HEK293, triplicate; shares compounds with COUP-TFII inh; HEK293 NGFI-A luciferase reporter, luminescence; inhibition, % at 8.5 µM; 45% of 2,500 active; AID 687008, 2013;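 active means mean inhibition over three repeats above a set limit taken from the earlier primary screen, cut at about 38% in these data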;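 further: 100% = cells given the luciferase reporter alone without the COUP-TF2 vector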
Active calls of the source: *; nt = no result given.

SMILES | 697 NFkB inh | COUP-TFII inh | Jurkat NFkB inh | H9c2 TAG inh | Cardio protect | Gli-Sufu antag | VP16 Luc counter | COUP-TFII conf
Fc1ccc(NC(=S)NNc2ncc(C(F)(F)F)cc2Cl)c(F)c1 | -32.5 | 57.5* | 4.5 | nt | -18.7 | 24.7 | 19.6* | 36.5
C[C@H]1[C@@H](OC(=O)Nc2ccc(C(F)(F)F)cc2)CC[C@@]23CCCN2C(=O)CCC[C@@H]13 | nt | 1.5 | nt | nt | nt | nt | nt | nt
COC(=O)c1cc(-c2ccc(Cl)s2)c(=O)n2c1CCC2 | nt | -19.3 | nt | nt | nt | nt | nt | nt
COc1ccc2[nH]c(=O)c(CN(C(=O)c3cccnc3)c3ccccc3)cc2c1 | 5.1 | -15.9 | -5.0 | nt | 2.1 | -5.1 | nt | nt
O=C(Nc1ccccc1)Nc1cc(OCC(F)(F)F)cc(OCC(F)(F)F)c1 | nt | 67.2* | nt | nt | -11.2 | 25.1 | 0.4 | 20.1
C=CCNC(=O)Nc1ccc2c(c1)[C@@]1(CC(=O)N(CC(C)C)C1c1ccccc1)C(=O)N2C (stereo partly drawn) | nt | 14.7 | nt | nt | nt | nt | nt | nt
C[C@H](O)[C@@H]1CN2CCc3c([nH]c4c(-c5ccccc5)cccc34)[C@@H]2C[C@@H]1N(C)C(=S)Nc1ccc(C#N)cc1 | nt | -21.6 | nt | nt | nt | nt | nt | nt
Cc1nc(-c2ccccc2)sc1-c1ccnn1C | -172.2 | -37.4 | -137.2 | 5.6 | -18.6 | -126.0 | nt | nt
CCOC(=O)c1cc2c(=Cc3ccc(N(C)C)cc3)c3ccccc3n2[n+]1C | nt | 58.4* | nt | 8.4 | -19.8 | 75.8* | 21.4* | 48.6*
COc1ccccc1NC(=O)C(C)OC(=O)c1cc2ccccc2[nH]1 (stereo not drawn) | -15.4 | 38.5* | -0.2 | -17.3 | -14.8 | -0.3 | 1.0 | 42.1*
COC(=O)C1=C(C)N(Cc2ccccc2C(F)(F)F)C(=NCc2ccccc2C(F)(F)F)NC1c1ccc(C(F)(F)F)cc1 (stereo not drawn) | nt | 2.8 | nt | nt | nt | nt | nt | nt
CCCC(=O)N1CCC[C@]2(CC[C@@H](CCC(C)=O)O2)C1 | nt | -14.1 | nt | nt | nt | nt | nt | nt
CCc1nc2ccccc2c(C(=O)OCC(=O)Nc2cccc(S(=O)(=O)NC3=NCCCCC3)c2)c1C | -65.6 | 64.3* | 9.7 | -19.0 | -4.5 | 29.2 | -1.8 | 20.9
CCC(=O)OCC(=O)N=c1sccn1Cc1ccccc1Cl | 14.8 | 10.9 | -7.0 | 0.6 | 2.5 | -7.7 | nt | nt
Clc1ccc(-c2nnc(SCc3cccc4ccccc34)n2Cc2ccco2)cc1 | nt | 4.7 | nt | nt | nt | nt | nt | nt
CN(CCCOC(=O)c1cc2ccccc2o1)C1CN(Cc2cn(Cc3ccccc3C(F)(F)F)nn2)S(=O)(=O)C1 (stereo not drawn) | nt | 13.7 | nt | nt | nt | nt | nt | nt
COc1ccccc1N1CCN(Cc2cc(Br)c(O)c3ncccc23)CC1 | -111.2 | 46.6* | 47.0 | 97.0 | 38.3 | 57.6* | 1.7 | 15.5
COc1ccc(CN2CCN(C(=O)c3ccc(S(=O)(=O)N4CCCCCC4)cc3)CC2)cc1F | -30.2 | 52.6* | 26.5 | 9.4 | -4.5 | 15.6 | -4.8 | 31.8
COc1ccc(CN(C)C(=O)c2ccc(OCC(=O)Nc3cccc(C(F)(F)F)c3)c(OC)c2)c(OC)c1 | -28.4 | 70.9* | 34.0 | 3.4 | -9.2 | 9.9 | 1.6 | 58.7*
Nc1ccc(-c2nc3cc(N)ccc3o2)cc1 | -134.2 | -42.0 | -104.2 | 3.5 | -12.4 | -69.2 | nt | nt
Cc1ccc(N/C=C/C(=O)c2ccc(C)cc2)cc1 | -135.5 | -46.6 | -141.5 | -3.0 | 2.3 | -82.2 | nt | nt
CC(=O)CC1c2ccccc2C=C(c2ccsc2)N1c1ccc(-c2cccs2)cc1 (stereo not drawn) | nt | 45.7* | nt | nt | nt | nt | -14.5 | -4.0
CNC(=S)N/N=C/c1c(C(=O)OC)cnn1-c1ccc(Cl)cc1 | nt | -2.8 | nt | nt | nt | nt | nt | nt
O=C(CSc1nnc(-c2ccc(Cl)cc2)n1-c1ccccc1)Nc1ccc2c(c1)OCCO2 | nt | 10.1 | nt | nt | nt | nt | nt | nt
O=C(NCc1ccc(F)c(F)c1)c1ccc(-c2ccc(F)c(F)c2)c2ccoc12 | nt | 5.6 | nt | -10.8 | -5.1 | nt | nt | nt
SMILES | 697 NFkB inh | COUP-TFII inh | Jurkat NFkB inh | H9c2 TAG inh | Cardio protect | Gli-Sufu antag | VP16 Luc counter | COUP-TFII conf
CC(=NN1CCN(c2ccccn2)CC1)c1ccccc1O | nt | -24.5 | nt | nt | nt | nt | nt | nt
C[C@@H]1OC(C2CCCCC2)N(C)[C@H]2C[C@H]3c4cc(N5CCOCC5)ccc4CCN3C[C@@H]12 (stereo partly drawn) | nt | -17.8 | nt | nt | nt | nt | nt | nt
Cc1cc(NC(=O)CSc2nc3c(sc4ccccc43)c(=O)n2CCc2ccccc2)n[nH]1 | 9.2 | -10.6 | -3.5 | 1.4 | -1.7 | 6.5 | nt | nt
COc1cccc(CCN2CCC(CNS(=O)(=O)c3cc(-c4cc(C)no4)ccc3C)CC2)c1 | -13.7 | 41.2* | 49.4 | nt | -6.0 | 46.2 | -0.1 | 26.1
CCc1nc2ccccc2c(C(=O)OCC(=O)Nc2cccc(S(=O)(=O)N3CCOCC3)c2)c1C | 3.7 | 64.8* | 32.5 | nt | 20.4 | 22.6 | 10.9 | 30.2
COC(=O)C1=C(C)N(Cc2ccccc2C(F)(F)F)C(=NCc2ccc(C(F)(F)F)cc2)NC1c1ccccc1 (stereo not drawn) | nt | 15.9 | nt | nt | nt | nt | nt | nt
COc1cccc(CCN2CCC(CNS(=O)(=O)c3cc(-c4cc(C)no4)ccc3OC)CC2)c1 | -23.6 | 37.4* | 43.7 | nt | -3.4 | 41.5 | -10.9 | 7.8
Cc1cc(C)nc(SCc2nnc(SCC(N)=O)n2Cc2ccco2)n1 | 1.8 | 38.8* | -3.4 | 0.5 | 4.0 | 2.0 | 11.0 | 11.4
CC(C)(C)c1ccc(C(=O)Nc2ccc(NC(=O)C(=O)O)cc2)o1 | -3.5 | 41.7* | 2.2 | 0.8 | -1.2 | -3.3 | 1.9 | 1.6
c1ccc(C(Cc2nc(-c3ccncc3)no2)c2ccccc2)cc1 | -28.6 | 56.2* | 41.0 | nt | -18.6 | 42.5 | 3.6 | 40.5*
COc1ccc(OC)c(S(=O)(=O)N(CCc2ccc(OC)c(OC)c2)Cc2cccs2)c1 | nt | 21.5 | nt | nt | nt | nt | nt | nt
C=CCn1c(SCC(=O)O)nnc1-c1ccco1 | nt | -3.2 | nt | nt | nt | nt | nt | nt
c1ccc(CCNc2nc(-c3ccccn3)nc3ccccc23)cc1 | -37.9 | 50.2* | 7.2 | 21.8 | 14.6 | 7.3 | -12.8 | 31.8
CCOc1ccc(C(=O)O/N=C(\N)c2ccccn2)cc1 | -159.9 | 81.2* | 13.0 | 2.4 | -21.4 | 20.8 | -93.3 | -4.2
O=C(N/N=C/c1ccccc1)c1ccc(CN2C(=O)c3cccc4cccc2c34)cc1 | -3.6 | -2.4 | -3.7 | nt | 5.5 | 2.4 | nt | nt
CC(=O)c1cn(CC(=O)Nc2ccc(C)cc2C)c2ccccc12 | -24.7 | 50.3* | 28.0 | -36.4 | -21.1 | 43.6 | 13.8* | 53.8*
